{"source": "PubChem BioAssay AID2551", "about": "(National Center for Advancing Translational Sciences (NCATS), 2010)", "note": "In all, about 310,000 compounds went through this assay and about 17,000 (5.5%) were called active. Not shown: some 11% with an inconclusive outcome. The sample holds actives, similar compounds and a random draw of the others, so the mix is not that of the screen. Unmarked numbers belong to inactive results. Calls come from the whole dose curve; as a rule, active = well fitted inhibition curve with a large enough effect; inconclusive = small, poorly fitted or top-dose-only effect, or effect the other way; inactive = no such curve, though single readings can be large or run the other way. % is set by controls: 0 for no effect and ±100 for the full control effect; potency is the fitted concentration of half-maximal effect.", "data": [{"biological_target": "Nuclear receptor ROR-gamma (Mus musculus) (UniProt P51450)", "sequence (P51450 whole entry, looked up, the tested form may be a part)": "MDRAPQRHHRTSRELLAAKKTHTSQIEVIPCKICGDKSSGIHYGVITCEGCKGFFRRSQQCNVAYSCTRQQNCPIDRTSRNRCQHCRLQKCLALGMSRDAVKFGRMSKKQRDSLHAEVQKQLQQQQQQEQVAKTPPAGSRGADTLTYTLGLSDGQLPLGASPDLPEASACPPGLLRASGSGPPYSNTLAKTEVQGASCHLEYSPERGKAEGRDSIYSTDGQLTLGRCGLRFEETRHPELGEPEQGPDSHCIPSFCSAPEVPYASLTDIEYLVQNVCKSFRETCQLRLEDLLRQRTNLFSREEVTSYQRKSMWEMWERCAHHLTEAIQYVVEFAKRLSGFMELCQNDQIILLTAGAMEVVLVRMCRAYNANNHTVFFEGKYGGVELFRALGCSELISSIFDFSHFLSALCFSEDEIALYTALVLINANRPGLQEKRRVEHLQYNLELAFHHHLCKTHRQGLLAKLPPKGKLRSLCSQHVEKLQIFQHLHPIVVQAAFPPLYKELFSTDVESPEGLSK", "assay": "qHTS for inhibitors of ROR gamma transcriptional activity; note: nearly all actives have a fitted effect of over 60% in size", "details": "Drosophila S2 Gal4-RORgamma UAS-luciferase reporter, 20 h; series mostly up to 53.6 µM; activity change, negative = inhibition: at the top concentration", "source_text": "NIH Molecular Libraries Probe Production Network [MLPCN] NIH Chemical Genomics Center [NCGC] MLPCN Grant: R03 DA026211-01 Assay Provider: Dan Littman, New York University Assay Overview: The retinoic acid-related orphan receptor (ROR) gamma is a transcription factor that has a central role in the differentiation of Th17 cells, a subset of T helper cells that secrete the inflammatory cytokines IL-17, IL-17F, and IL-22. Th17 cells have been implicated in graft versus host disease, autoimmune disease and asthma. ROR gamma is induced in naive T helper cells in the presence of TGF-beta combined with IL-6, IL-21, or IL-23, and thereafter directs the expression of the Th17 lineage cytokines. To study the mechanism of action of ROR gamma, an insect cell-based assay was screened. This Drosophila Schneider cell line was stably transfected with two vectors: a gene expressing a fusion of the Gal4 DNA binding domain and ROR gamma transactivation domain under the control of the metallothionine promoter and a Photinus luciferase reporter regulated by the Gal4 binding site enhancer, UAS. […] Small molecule inhibitors of ROR gamma activity are detected by a decrease in luciferase reporter activity.\nAssay Protocol Summary: For screening, 600 cells in 4 uL/well were dispensed into white solid 1536-well plates (Grenier) using a solenoid-based dispenser. Following transfer of 23 nL compound or DMSO vehicle by a pin tool, the plates were incubated 1 hr at ambient temperature, and 1 uL/well copper sulfate (700 uM final concentration) was added. The plates were centrifuged 15 s at 1000 RPM and incubated 20 hr at ambient temperature. After addition of 1.5 uL Photinus luciferase detection reagent, the plates were incubated 10 min at ambient temperature and then read by an ViewLux (Perkin Elmer) to detect luminescence. Keywords: NIH Roadmap, MLPCN, MLI, MLSMR, qHTS, NCGC, qHTS, nuclear hormone receptor, retinoic acid-related orphan receptor, ROR gamma", "values": [{"compound": "COc1ccc(NC(=O)CCC(=O)Nc2cc(OC)c(NC(=O)c3ccco3)cc2OC)c(OC)c1", "activity change, negative = inhibition": "7.54% (inactive)"}, {"compound": "COc1ccccc1NC(=O)Nc1nnc(Cc2ccc(F)cc2)s1", "activity change, negative = inhibition": "7.65% (inactive)"}, {"compound": "Cc1[nH]c2ccccc2c1C(=O)COC(=O)C(C)C", "activity change, negative = inhibition": "5.68% (inactive)"}, {"compound": "Cc1ccc(NC(=O)CCN2C(=O)c3ccccc3C2=O)cc1C", "activity change, negative = inhibition": "2.87% (inactive)"}, {"compound": "COc1ccccc1-c1nnc(NC(=O)c2ccc3ncsc3c2)o1", "Potency": "0.501 µM (active)"}, {"compound": "Brc1ccc(/C=N/N2CCN(C3c4ccccc4-c4ccccc43)CC2)s1", "activity change, negative = inhibition": "-12.9% (inactive)"}, {"compound": "CC(C)(C)NC(=O)C(c1ccc(Cl)cc1)N(CCO)C(=O)c1snc(C(N)=O)c1N", "note": "(configuration not stated)", "activity change, negative = inhibition": "-12.6% (inactive)"}, {"compound": "Cc1ccc(-c2n[nH]c(=S)n2/N=C/c2cc3c(cc2[N+](=O)[O-])OCO3)cc1", "activity change, negative = inhibition": "-28% (inactive)"}, {"compound": "O=C(NCCNc1ccccc1[N+](=O)[O-])c1ccccc1F", "activity change, negative = inhibition": "20.5% (inactive)"}, {"compound": "O=C(Cn1cnc2ccccc21)N/N=C/c1ccco1", "Potency": "12.6 µM (active)"}, {"compound": "Clc1nc(NC2CCCC2)nc(N2CCOCC2)n1", "activity change, negative = inhibition": "39.7% (inactive)"}, {"compound": "CC(C(=O)NCCc1ccc(S(N)(=O)=O)cc1)N1C(=O)CC(C)(C)Sc2ccccc21", "note": "(configuration not stated)", "activity change, negative = inhibition": "-2.79% (inactive)"}, {"compound": "CC1CC(C)CN(c2ccc(S(=O)(=O)N3CCOCC3)cc2)C1", "note": "(configuration not stated)", "activity change, negative = inhibition": "-4.93% (inactive)"}, {"compound": "CCN(CC)c1ccc(/C=N/NC(=O)c2cnccn2)c(O)c1", "Potency": "1.58 µM (active)"}, {"compound": "CCCNC(=O)C(=O)Nc1cc2c3c(c1)CCC(=O)N3CCC2", "activity change, negative = inhibition": "-25.3% (inactive)"}, {"compound": "COC(=O)c1c(C)[nH]c(C(=O)NCCc2ccc(S(N)(=O)=O)cc2)c1C", "activity change, negative = inhibition": "24.7% (inactive)"}, {"compound": "COc1ccc(Nc2nnc(C)c3ccccc23)cc1", "activity change, negative = inhibition": "29.9% (inactive)"}, {"compound": "O=[N+]([O-])/C=C/c1ccc2c(ccn2Cc2ccccc2)c1", "Potency": "12.6 µM (active)"}, {"compound": "CNC(=O)N1c2ccccc2C=Cc2ccccc21", "activity change, negative = inhibition": "-3.21% (inactive)"}, {"compound": "Oc1c(Br)cc(/C=N/NC(=S)NCC2CCCO2)cc1Br", "note": "(configuration not stated)", "Potency": "0.1 µM (active)"}, {"compound": "CCCCC(CC(C)O)c1n[nH]c(=S)n1-c1ccccc1", "note": "(configuration not stated)", "activity change, negative = inhibition": "2.91% (inactive)"}, {"compound": "CCn1c(=S)sc2c(=O)n(CC(=O)Nc3cccc(Br)c3)c(C)nc21", "activity change, negative = inhibition": "31.8% (inactive)"}, {"compound": "CCN(CC)S(=O)(=O)c1cccc(-c2n[nH]c(=S)n2/N=C/c2ccc(C(=O)OC)cc2)c1", "activity change, negative = inhibition": "-44.9% (inactive)"}, {"compound": "NC(=O)Cc1nc2scc(-c3ccc(Cl)cc3)c2c(=O)[nH]1", "activity change, negative = inhibition": "29.3% (inactive)"}, {"compound": "c1ccc(-c2cc(-c3nnc4sc(-c5ccccn5)nn34)[nH]n2)cc1", "activity change, negative = inhibition": "6.02% (inactive)"}, {"compound": "COc1ccc(Cc2nnc(NC(=O)c3cc(OC)c(OC)c(OC)c3)s2)cc1OC", "Potency": "7.08 µM (active)"}, {"compound": "COc1cccc(N(CC(=O)NC2CCCC2)C(=O)Cn2nnc(-c3ccc(C)o3)n2)c1", "activity change, negative = inhibition": "3.81% (inactive)"}, {"compound": "CCc1nn(CCCC(=O)Nc2ccc(C)c(C)c2)c(=O)c2cc3occc3n12", "activity change, negative = inhibition": "20.9% (inactive)"}, {"compound": "O=C(Nc1ccccc1)OCc1cc(-c2ccc(Cl)cc2)on1", "activity change, negative = inhibition": "0.919% (inactive)"}, {"compound": "CCCCn1c(N)c(N(CCOC)C(=O)c2oc3ccc(OC)cc3c2C)c(=O)[nH]c1=O", "activity change, negative = inhibition": "-16.9% (inactive)"}, {"compound": "CCOc1cc(NC(=O)c2ccccc2C(=O)O)c(OCC)cc1NC(=O)c1ccccc1F", "activity change, negative = inhibition": "19.6% [at 1.91 µM]"}, {"compound": "NS(=O)(=O)c1ccc(CNC(=O)c2cccc(Oc3ccccc3)c2)cc1", "activity change, negative = inhibition": "-1.73% (inactive)"}, {"compound": "Cc1ccc(S(=O)(=O)N(C)C)cc1NC(=O)COC(=O)C1COc2ccccc2O1", "note": "(configuration not stated)", "activity change, negative = inhibition": "1.8% (inactive)"}, {"compound": "CCn1c(=O)c(=O)[nH]c2c(=O)oc3ccc(S(=O)(=O)Nc4ccc(OC)cc4)cc3c21", "activity change, negative = inhibition": "3.51% (inactive)"}, {"compound": "CCOc1ccc(C(=O)NC(=S)Nc2ccc(N3CCOCC3)c(Cl)c2)cc1[N+](=O)[O-]", "Potency": "3.16 µM (active)"}, {"compound": "CSc1c(SCc2ccccc2)cnn(Cc2ccccc2)c1=O", "Potency": "5.62 µM (active)"}, {"compound": "S=c1[nH]nc(-c2ccncc2)n1/N=C/c1ccccc1Cl", "activity change, negative = inhibition": "-23.7% (inactive)"}, {"compound": "Cc1cc(C)nc(N/N=C/c2c(CO)cnc(C)c2O)n1", "activity change, negative = inhibition": "-28.5% (inactive)"}, {"compound": "CCC(C)N1CC(=O)N2Cc3[nH]c4ccccc4c3C[C@H]2C1=O", "note": "(some centres not stated)", "activity change, negative = inhibition": "-15.5% (inactive)"}, {"compound": "Cc1cccc(C(=O)NNC(=O)c2cccc([N+](=O)[O-])c2)c1", "activity change, negative = inhibition": "-1.97% (inactive)"}, {"compound": "O=C(C1CCCO1)N1CCN(C(=S)Nc2cccc(Cl)c2)CC1", "note": "(configuration not stated)", "activity change, negative = inhibition": "-2.03% (inactive)"}, {"compound": "CCOC(=O)N1CCN(C(=O)C2CCN(c3ncnc4c3sc3cccc(F)c34)CC2)CC1", "activity change, negative = inhibition": "20.4% (inactive)"}, {"compound": "CCOc1cc(C2C(C(=O)c3ccco3)=C(O)C(=O)N2Cc2ccccc2)ccc1O", "note": "(configuration not stated)", "activity change, negative = inhibition": "-17.1% (inactive)"}, {"compound": "COC(=O)C1CCCCN1C(=O)c1ccc(OC2CCN(C(C)=O)CC2)c(OC)c1", "note": "(configuration not stated)", "activity change, negative = inhibition": "0% (inactive)"}, {"compound": "CCOc1ccc(N(C(=O)c2snc(C(N)=O)c2N)C(C(=O)NCC2CCCO2)c2c[nH]c3ccccc23)cc1", "note": "(configuration not stated)", "activity change, negative = inhibition": "24.7% (inactive)"}, {"compound": "O=S(=O)(Nc1ccccc1Cl)c1cccc2nsnc12", "activity change, negative = inhibition": "-0.764% (inactive)"}, {"compound": "CCCc1ccc(OCC(=O)NNC(=S)NC(=O)c2ccco2)cc1", "Potency": "12.6 µM (active)"}, {"compound": "CCCCC(=O)Nc1nnc(S(=O)(=O)N(C)Cc2ccco2)s1", "activity change, negative = inhibition": "32.9% (inactive)"}, {"compound": "O=C(O)c1cc(S(=O)(=O)NC2CCCc3ccccc32)ccc1O", "note": "(configuration not stated)", "activity change, negative = inhibition": "7.08% (inactive)"}, {"compound": "COc1ccc(-c2cn(-c3ccc(OC)cc3)c(=S)[nH]2)cc1", "Potency": "0.398 µM (active)"}, {"compound": "S=c1[nH]nc(-c2cccs2)n1/N=C/c1cn(-c2ccccc2)nc1-c1ccc(Cl)cc1", "activity change, negative = inhibition": "-41.1% (inactive)"}, {"compound": "Nc1ncc(CN2CCCC(C(=O)Nc3ccc(-c4ccco4)cc3)C2)cn1", "note": "(configuration not stated)", "activity change, negative = inhibition": "-10.1% (inactive)"}]}]}
